Results from the supplement of paper PMC3334620.
In all, about 33,000 sequences were measured (“E-score (-0.5 to 0.5)”: median about -0.0014, highest 2% from about 0.25 on). Shown is part of a subset that was picked to be rich in the highest values.

What follows are sequences tested against T1, Cad1 (UniProt P24813) (assay: PBM E-score (8-mer binding enrichment) (E-score (-0.5 to 0.5)); higher = stronger / more preferred TF binding). Conditions: protein concentration: 100 nM; construct: GST-full length.
T1 sequence: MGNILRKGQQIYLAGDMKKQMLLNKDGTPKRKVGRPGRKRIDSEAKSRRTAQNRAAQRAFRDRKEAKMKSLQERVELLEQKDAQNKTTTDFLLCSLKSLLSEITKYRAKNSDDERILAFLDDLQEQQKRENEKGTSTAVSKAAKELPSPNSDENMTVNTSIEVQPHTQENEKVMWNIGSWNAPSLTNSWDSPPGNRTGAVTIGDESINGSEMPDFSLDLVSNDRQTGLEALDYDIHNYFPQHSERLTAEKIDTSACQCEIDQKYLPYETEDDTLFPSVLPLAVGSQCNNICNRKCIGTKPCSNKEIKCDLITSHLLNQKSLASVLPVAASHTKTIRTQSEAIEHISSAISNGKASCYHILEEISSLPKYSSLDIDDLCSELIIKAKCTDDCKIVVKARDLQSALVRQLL
Summary of the method: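 GST-tagged yeast TFs (full-length or DNA-binding domain) were made by PURExpress in vitro transcription/translation and applied at about 100-200 nM to universal all-10-mer Agilent arrays. The arrays were made double-stranded by primer extension, on fresh or once-stripped slides. Bound protein was detected with fluorescent anti-GST, and scans were normalised with masliner. Each ungapped eight-base word, pooled with its reverse complement, received an E-score (modified Wilcoxon-Mann-Whitney statistic) from the Universal PBM Analysis Suite.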

Row | Sequence | PBM E-score
1 | ATTAGGGC | -0.0576
2 | GTTAACTA | 0.274
3 | ATTTGTTC | 0.265
4 | CGACCGAG | -0.0641
5 | AGACGTCA | -0.096
6 | TGAAAACA | 0.131
7 | CAATTCCA | -0.0425
8 | AAGTCTGG | 0.105
9 | CCGGAAAA | 0.215
10 | AATTATAT | 0.29
11 | AATATATT | 0.322
12 | CCTGGAAA | -0.0814
13 | CCTTAGCC | -0.00184
14 | AGCGCGTA | 0.284
15 | CATCGCGC | 0.051
16 | CTTATTAC | 0.218
17 | GTAGATCA | 0.0116
18 | ATAAATAG | 0.121
19 | CCTTACTA | 0.211
20 | TCATTCAA | 0.13

Row | Sequence | PBM E-score
21 | CACTAGAC | -0.0989
22 | CCGACCTC | -0.0414
23 | ATGTCACA | 0.306
24 | AAACTAAA | 0.141
25 | AACGGAAT | 0.269
26 | TCTGAGCA | 0.0835
27 | AATCGAAG | 0.182
28 | AACCTTGG | -0.168
29 | GGCGCTGA | -0.0921
30 | CTTGGTAA | 0.0981
31 | GCAGCTGA | 0.0932
32 | ACTAAGCG | 0.3
33 | ACTGACTA | 0.116
34 | TAGCGCAA | 0.207
35 | TGATATAA | -0.0984
36 | CGGAGGTA | -0.0635
37 | GGAAGACA | -0.0527
38 | CAATGATA | 0.0335
39 | CACGCCTC | -0.0988
40 | AGATTAAT | 0.16

Row | Sequence | PBM E-score
41 | AATCGACA | 0.304
42 | CTTGCGAA | 0.184
43 | ATTTGTTA | 0.203
44 | GTCGGTGA | -0.13
45 | CGCGTTAC | 0.139
46 | AGGCCAAT | -0.0024
47 | AAACCGCG | 0.271
48 | CGGGGGAG | -0.432
49 | GTGTCACA | 0.252
50 | AGCCGTCG | 0.219
51 | ATGTGACA | 0.281
52 | AGTACTTA | -0.0184
53 | TGATTAAA | 0.123
54 | AATTATAA | 0.276
55 | ACGTTTGA | 0.0358
56 | CCCTACAA | -0.14
57 | GGTTAGTA | 0.219
58 | TCGACAAA | 0.195
